From PubChem
Sampled rows, rich in hits. Any-hit rate of the full collection: about 17%.
DT40 TDP1 no CPT: qHTS for Inhibitors of human tyrosyl-DNA phosphodiesterase 1 (TDP1): qHTS in cells in absence of CPT. DT40 Tdp1-/- hTDP1 cells, no CPT, ATP luminescence, 48 h. Potency, µM (series often up to 46.2 µM), for inactives: at the top dose activity change, negative = growth inhibition, most hits filed as inhibitors. 15% of 420,000 active. AID 686978, 2013; further: on the % scale 0 is the no-effect control and ±100 the full control effect; nearly all actives have a fitted effect of over 55% in size
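Seeded 400 DT40-hTDP1 cells/well (vehicle DMSO, no 20 nM CPT); pinned compounds; ≥48 hr at 37 °C; CellTiter-Glo luminescence as viability measure.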
ATXN2 expr inh: ATXN2 expression inhibition; HEK-293 ATXN2-luciferase reporter, luminescence, 24 h; Potency, µM (series often up to 57 µM), without a hit: top-dose activity change, negative = inhibition, actives largely listed as inhibitors; 0.72% of 360,000 active; AID 1745845; further: on the % scale 0 is the no-effect control and ±100 the full control effect; nearly all actives have a fitted effect of over 55% in size
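qHTS (up to 57 uM final) was run with 24 h compound exposure of reporter cells at 37 °C. Each well was multiplexed: SteadyGlo luminescence measured ATXN2-luciferase expression after a fluorogenic Gly-Phe-AFC viability readout (25 uM final).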
HepG2 tox: kills HepG2 cells in TGF-b inhibitor counter-screen. HepG2 CAGA-GFP viability, ATP luminescence, 18 h. 0.76% of 410,000 active. Potency, µM (top dose mostly 46.1 µM), without a hit: at the highest dose activity change, negative = cytotoxicity, most hits filed as cytotoxic
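CellTiter-Glo luminescence gave cytotoxicity after 18 hours at 37 degrees C. The cells were HepG2 CAGA-GFP in 1% FBS DMEM, stimulated with 500 pg/mL TGF-beta after compound addition. %Activity was normalised to no-cell wells (complete cell-killing) and DMSO (no toxicity), and curves were fitted and classified.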
DT40 TDP1 CPT: growth inhibition of DT40 Tdp1-/-;hTDP1 cells with camptothecin (screen for TDP1 inhibitors) | 12% of 420,000 active | Potency, µM (titrated, usually from 46.2 µM), for inactives: at the top dose activity change, negative = growth inhibition, actives largely listed as inhibitors | chicken DT40 Tdp1-/-;hTDP1 cells + 20 nM CPT, ATP luminescence, 48 h; further: on the % scale 0 is the no-effect control and ±100 the full control effect; nearly all actives have a fitted effect of over 55% in size
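Cell growth measured by CellTiter-Glo luminescence after a minimum 48 h, 37 C compound exposure with 20 nM CPT in Tdp1-knockout DT40 cells stably expressing hTDP1, seeded 400/well; qHTS titration format.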
S2 tox: reduces viability in counter-screen for ATXN expression inhibitors. S2 cells (HEK-293 line with an ATXN2-luciferase reporter) viability, CellTiter-Fluor protease fluorescence, 24 h. AID 651635. Potency, µM (doses to about 56.7 µM), hits mostly cytotoxic. 0.49% of 400,000 active; further: nearly all actives have a fitted effect of over 40% in size
TGFb inhibitor: inhibitors of TGF-b signaling; 1.2% of 410,000 active; HepG2 CAGA-GFP TGF-b/SMAD3 reporter, GFP fluorescence, 18 h; TGF-beta stimulated, 500 pg/mL final; Potency, µM (top dose mostly 46.1 µM), for inactives: at the highest dose activity, negative = inhibition, most hits filed as inhibitors; further: on the % scale 0 is the no-effect control and ±100 the full control effect; nearly all actives have a fitted effect of over 65% in size
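HEPG2 CAGA-GFP, 1000 cells/well; 2 h settle, 37 C; cpd via pin tool; TGF-b 500 pg/mL final; 18 h, 37 C; GFP imaging ex488/em500-530; %Activity normalised to -TGF-b and +DMSO controls; CRC fit, curve class.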
An asterisk follows results filed as active; i = inactive; ? = inconclusive; . = no result shown. The call rests on the fitted dose curve; in most records, active means well fitted curve in the direction sought with a large enough effect; inconclusive means small, poorly fitted or top-dose-only effect, or another doubt; inactive means no such curve, though single readings can be large; an effect the other way counts as inactive or inconclusive. Potency means the concentration at half of the fitted maximal effect.

SMILES	DT40 TDP1 no CPT	ATXN2 expr inh	HepG2 tox	DT40 TDP1 CPT	S2 tox	TGFb inhibitor
Cc1ccc(-c2csc3ncnc(Sc4nnc(CN5CCCCCC5=O)o4)c23)cc1	6.5µM*	28µM*	-100%	4.1µM*	.	0%
Cc1ccccc1NC(=O)c1c(C)oc2ccc(O)c(CN3CCC(C)CC3)c12	23µM*	-29%	-45%	16µM*	?	?
Cc1ccc(F)cc1CNC(=O)C1CCC(=O)N(CCCN2CCCC2=O)C1 (stereo unspecified)	14%	29%	6%	6%	i	13%
Nc1nc(Nc2ccccc2)nc(NC2CCCCC2)c1[N+](=O)[O-]	?	?	-83%	13µM*	i	-80%
CC(=O)OCC1OC(n2cnc3c(Cl)nc(Cl)nc32)C(OC(C)=O)C1OC(C)=O (stereo unspecified)	21µM*	.	.	?	.	.
CCOc1ccc(C(=O)OCc2cc(=O)n3nc(C4CCCCC4)sc3n2)cc1	16µM*	-1%	0%	?	i	-7%
C=CC[C@@H](CC(=O)N(CCO)Cc1ccccc1)C(=O)NCCOC(=O)[C@@H](CC=C)Cc1ccc(F)cc1	13µM*	-21%	-1%	21µM*	?	-21%
CCCCCCCCN1C(=O)[C@H](CC(=O)N2CCN(C(=O)C3CC3)CC2)C[C@@]2(C(=O)OC)CCCCC=C12	16µM*	?	.	?	?	.
O=C(NCc1ccccc1)c1c[nH]c2ccc(S(=O)(=O)Nc3ccc4c(c3)OCCO4)cc2c1=O	-29%	0%	-38%	-24%	i	-25%
CCN(C(=O)c1cc2c(=O)oc3ccc(C)cc3c2s1)c1ccccc1F	21µM*	9%	-19%	?	i	-6%
CNc1nc(Oc2ccc3sc(C)nc3c2)c2sccc2n1	21µM*	-9%	-26%	21µM*	i	-7%
CCn1c2ccccc2c2cc(/C=N/NC(=O)c3ccccc3)ccc21	16µM*	?	-55%	15µM*	?	?
CCOC(=O)c1nnn(-c2ccc([N+](=O)[O-])cc2[N+](=O)[O-])c1C	12µM*	1%	16µM*	12µM*	i	10µM*
OC[C@H]1O[C@@H](n2cnc3c(Nc4ccccc4)ncnc32)[C@H](O)[C@@H]1O	0%	37%	-10%	6%	i	-6%
Cc1cccc(CNc2ncncc2-c2ccc(C(=O)N(C)C)cc2)c1	3.7µM*	.	.	?	.	.
Cc1csc(N/N=C/c2ccc([N+](=O)[O-])cc2)n1	?	33%	-5%	0%	i	-4%
CCOc1ccc(OCC)c(S(=O)(=O)NCCOC23CC4CC(CC(C4)C2)C3)c1	13µM*	?	0%	?	?	?
COC(=O)c1cc(NC(=O)Cc2coc3cc(OC)ccc23)cc(C(=O)OC)c1	?	-3%	-34%	23µM*	i	-6%
CCOC(=O)C1=C(C)NC(C)=C(C(=O)OCC)C1c1ccc([N+](=O)[O-])s1	10µM*	?	-49%	15µM*	i	?
C[C@H](CO)N1C[C@H](C)[C@@H](CN(C)S(=O)(=O)c2ccccc2)Oc2ccc(NC(=O)CCN3CCOCC3)cc2C1=O	1%	1%	-17%	5%	i	22%
CCOc1cc(N2CCOCC2)c(OCC)cc1NC(=O)c1ccc(S(=O)(=O)N2CC(C)OC(C)C2)cc1 (stereo unspecified)	?	.	-12%	?	i	-18%
O=C(COC(=O)C1CCN(c2ccc(C(F)(F)F)cn2)CC1)NC1CCCCC1	?	-7%	-1%	-27%	i	0%
CC1CC[C@@]2(OC1)O[C@H]1CC3[C@@H]4C[C@@H](O)[C@@]5(O)C[C@@H](O)[C@H](O)C[C@]5(C)[C@H]4CC[C@]3(C)[C@H]1[C@@H]2C (stereo partly specified)	-1%	-30%	-2%	12%	i	-6%
O=C(CSc1ncc2c(n1)-c1cc(Cl)ccc1N(Cc1ccccc1F)S2(=O)=O)Nc1cccc(C(F)(F)F)c1	?	7%	-29%	18µM*	i	-13%
COC(=O)[C@@]12CCCCN1[C@H](c1ccc(-c3ccc(OC)cc3)cc1)[C@@H]1C(=O)N(C)C(=O)[C@@H]12	21µM*	?	5%	21µM*	?	-2%
SMILES	DT40 TDP1 no CPT	ATXN2 expr inh	HepG2 tox	DT40 TDP1 CPT	S2 tox	TGFb inhibitor
CCOc1ccc(-c2c(C(=O)N/N=C/c3c[nH]c4ccccc34)nnn2-c2nonc2N)cc1	16µM*	-25%	-14%	?	i	?
CCN(CC)CCNC(=O)c1c(O)c2cccc3c2n(c1=O)CCC3	?	-26%	-15%	?	i	1%
COc1cccc(/C=N/Nc2nnc(C)n2N)c1OCc1ccccc1Cl	23µM*	0%	-99%	?	i	?
Cc1ccc(S(=O)(=O)N2CCN(Cc3nc4ccccc4n3C)CC2)cc1	-18%	-17%	-28%	-5%	i	-30%
COc1ccc([N+](=O)[O-])c2c1CCN2C(=O)CC[C@H](N)C(=O)O	-16%	.	.	3%	.	.
O=C(NCC1(N2CCCCC2)CCCCC1)c1cccc(S(=O)(=O)Nc2ccc(F)cc2)c1	?	-26%	-27%	?	i	1%
COc1ccc(C(=O)C[C@@H]2OC[C@H](C)N2S(=O)(=O)c2ccc(C)cc2)cc1OC	18µM*	.	.	?	.	.
CCC(=O)NNC(=O)Cc1c(C)n(C(=O)c2ccc(Cl)cc2)c2ccc(OC)cc12	-20%	5%	-1%	1%	i	-6%
CCCN1C2CCCC1CC(NC(=S)Nc1cc(C)cc(C)c1)C2 (stereo unspecified)	?	-11%	-45%	?	i	-7%
CC(C)C[C@H](NC(=O)c1nc[nH]c1C(=O)N[C@@H](CC(C)C)C(=O)OC(C)(C)C)C(=O)OC(C)(C)C	?	?	-3%	23µM*	22µM*	?
c1ccc2nc(-c3cc4ccccc4s3)ccc2c1	-26%	.	-13%	-29%	.	-2%
CCCc1c(O)nc(SC2CC(=O)N(c3ccc(C)c(Cl)c3)C2=O)[nH]c1=O (stereo unspecified)	-20%	-20%	7%	2%	i	-5%
CC(=O)c1ccc(NC(=O)CSc2nnc(-c3ccncc3)n2-c2ccccc2)cc1	1%	6%	5%	-10%	i	-39%
COC(=O)C1=C(C)N(Cc2ccccc2)C(=O)N[C@H]1c1ccccc1	-21%	-6%	-18%	?	i	-17%
COc1ccc(-c2ccc(S(=O)(=O)NCC3CCCO3)cc2)cc1 (stereo unspecified)	?	-22%	10%	6%	i	7%
Cc1cccc(N2CCN(C(=O)c3ccc4nc(-c5ccco5)c(-c5ccco5)nc4c3)CC2C)c1 (stereo unspecified)	18µM*	?	-31%	18µM*	?	?
